This is an account of results in the supplement of paper PMC3545927.

The target in this test is furin, P09958. In words: furin cleavage Z-score vs untreated control; higher = more cleavage, active = 3.5 or more, inactive = 1 or less, 8 variable residues between constant flanks. On the procedure: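 Multiplexed peptide-cDNA fusion cleavage assay. 8-mer variable peptides flanked by constant Cys-Ala (N-term) and Ala-Gly-Asn-Ala-Ser-Ala-Ser-Ala (C-term) and conjugated to a cDNA oligonucleotide were bead-immobilised via the N-terminus. They were treated with purified furin at a 1:10 enzyme:substrate ratio in 50 mM HEPES pH 7.5, 1 mM CaCl2, 100 mM NaCl for 7.5, 15 or 30 min. Released cDNA was counted by next-generation sequencing, and log counts versus no-furin controls were lowess-adjusted and converted to robust Z-scores.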
Chain of furin, P09958 (P09958 whole entry, the tested form may be a part): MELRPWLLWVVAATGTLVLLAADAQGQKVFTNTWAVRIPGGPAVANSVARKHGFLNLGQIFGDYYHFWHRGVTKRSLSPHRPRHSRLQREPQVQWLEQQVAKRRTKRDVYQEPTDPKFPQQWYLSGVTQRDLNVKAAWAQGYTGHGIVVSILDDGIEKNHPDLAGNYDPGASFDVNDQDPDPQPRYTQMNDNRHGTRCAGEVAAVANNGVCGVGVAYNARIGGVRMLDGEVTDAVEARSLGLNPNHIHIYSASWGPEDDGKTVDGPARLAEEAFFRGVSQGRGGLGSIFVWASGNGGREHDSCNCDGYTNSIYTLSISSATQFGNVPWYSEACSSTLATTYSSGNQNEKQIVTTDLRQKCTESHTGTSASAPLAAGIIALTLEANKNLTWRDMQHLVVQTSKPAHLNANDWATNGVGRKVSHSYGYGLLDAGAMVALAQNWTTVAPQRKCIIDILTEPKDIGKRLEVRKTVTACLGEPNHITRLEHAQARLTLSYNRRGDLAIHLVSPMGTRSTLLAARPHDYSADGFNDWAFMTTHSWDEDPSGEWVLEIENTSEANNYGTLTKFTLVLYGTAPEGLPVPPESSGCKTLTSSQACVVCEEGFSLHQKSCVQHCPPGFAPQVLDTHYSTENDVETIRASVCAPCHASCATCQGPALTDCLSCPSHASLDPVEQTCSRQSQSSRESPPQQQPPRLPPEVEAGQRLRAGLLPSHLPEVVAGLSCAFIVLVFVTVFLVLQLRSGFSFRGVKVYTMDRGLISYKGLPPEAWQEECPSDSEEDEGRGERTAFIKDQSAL

The list shows a part of the results. The true hit rate is not given.

Regarding CASALYVGDLAGNASASA [HC297], the “furin cleavage Z-score” value (7.5 min) was -0.151 (inactive), the “furin cleavage Z-score” value (15 min) is -0.752 (inactive) and the “furin cleavage Z-score” value (30 min) is -0.26 (inactive).
As to CALKGRPARFAGNASASA [FS-1135], the “furin cleavage Z-score” value is 1.12 (7.5 min), 3.63 (active) (15 min) and 3.8 (active) (30 min).
CAARQRRARFAGNASASA [FS-1186]: the “furin cleavage Z-score” value runs as follows: (7.5 min) 7.96 (active); (15 min) 10.3 (active); (30 min) 9.01 (active).
For the sequence CAMTHRWNRFAGNASASA [FS-1545], the “furin cleavage Z-score” value (7.5 min) is -0.191 (inactive), the “furin cleavage Z-score” value (15 min) came to 1.1 and the “furin cleavage Z-score” value (30 min) is -0.35 (inactive).
Turning to CAFKHRRARFAGNASASA [FS-767], the “furin cleavage Z-score” value is 5.47 (active) (7.5 min), 8.44 (active) (15 min) and 8.1 (active) (30 min).
Turning to CAVEGERGFFAGNASASA [EK8], the “furin cleavage Z-score” value was -1.92 (inactive) (7.5 min), -1.33 (inactive) (15 min) and -1.12 (inactive) (30 min).
CADSSRPARFAGNASASA [FS-987]: the “furin cleavage Z-score” value was 0.601 (inactive) (7.5 min), 2.61 (15 min) and 1.35 (30 min).
CALLLALPQRAGNASASA [HC560]: the “furin cleavage Z-score” value runs as follows: (7.5 min) -0.644 (inactive); (15 min) -0.224 (inactive); (30 min) -1.36 (inactive).
CAEVRTSTWVAGNASASA [HC2193]: the “furin cleavage Z-score” value reads like this: (7.5 min) 0.577 (inactive); (15 min) -0.283 (inactive); (30 min) 2.14.
For CAIDVVCCSMAGNASASA [HC2104] the same measures were -0.251 (inactive), 0.23 (inactive) and 1.61.
In the case of CATTHCSGSWAGNASASA [HC1875], the “furin cleavage Z-score” value (7.5 min) is -0.832 (inactive), the “furin cleavage Z-score” value (15 min) is -0.00567 (inactive) and the “furin cleavage Z-score” value (30 min) is -1.4 (inactive).
For CAPCAAEEQKAGNASASA [HC1377], the “furin cleavage Z-score” value was 0.0863 (inactive) (7.5 min), -1.23 (inactive) (15 min) and 0.435 (inactive) (30 min).
For CARKKRLKESAGNASASA [FS-2343], the “furin cleavage Z-score” value is 0.749 (inactive) (7.5 min), 2.21 (15 min) and 1.93 (30 min).
For CARNGRWEESAGNASASA [FS-3005] the same measures were -0.164 (inactive), -0.44 (inactive) and 0.183 (inactive).
In the case of CARKKRQLYSAGNASASA [FS-2967], the “furin cleavage Z-score” value reads like this: (7.5 min) 7.88 (active); (15 min) 8.76 (active); (30 min) 9.63 (active).
Regarding CARKKRFVSSAGNASASA [FS-2213], the “furin cleavage Z-score” value runs as follows: (7.5 min) 9.34 (active); (15 min) 10.7 (active); (30 min) 11.2 (active).
CARKKRRRESAGNASASA [FS-1903]: the “furin cleavage Z-score” value is 4.55 (active) (7.5 min), 6.12 (active) (15 min) and 4.85 (active) (30 min).
For CASIVYEAADAGNASASA [HC266], the “furin cleavage Z-score” value is 0.365 (inactive) (7.5 min), 0.0281 (inactive) (15 min) and 0.406 (inactive) (30 min).
For the sequence CASVGLGKVLAGNASASA [HC1081], the “furin cleavage Z-score” value is 0.567 (inactive) (7.5 min), 0.113 (inactive) (15 min) and 1.61 (30 min).
In the case of CAVLSRASRSAGNASASA [FS-104], the “furin cleavage Z-score” value (7.5 min) was 9.22 (active), the “furin cleavage Z-score” value (15 min) is 8.83 (active) and the “furin cleavage Z-score” value (30 min) was 7.05 (active).
Regarding CANKSRSARSAGNASASA [FS-467], the “furin cleavage Z-score” value (7.5 min) is 7.95 (active), the “furin cleavage Z-score” value (15 min) was 7.93 (active) and the “furin cleavage Z-score” value (30 min) is 7.08 (active).
For CALNSRSARSAGNASASA [FS-1230] the same measures were 9.33 (active), 9.86 (active) and 8.45 (active).
On to CASKVRKSRSAGNASASA [FS-1166], for which the “furin cleavage Z-score” value was 10.9 (active) (7.5 min), 11.3 (active) (15 min) and 8.46 (active) (30 min).
On to CAMEEHSQHLAGNASASA [HC9], for which the “furin cleavage Z-score” value is, setting by setting: (7.5 min) -0.427 (inactive); (15 min) 0.433 (inactive); (30 min) 0.518 (inactive).
As to CASVCGPVYCAGNASASA [HC411], the “furin cleavage Z-score” value was -0.739 (inactive) (7.5 min), -0.0378 (inactive) (15 min) and 0.44 (inactive) (30 min).
As to CALSQTKQSGAGNASASA [HC947], the “furin cleavage Z-score” value reads like this: (7.5 min) -0.592 (inactive); (15 min) 0.456 (inactive); (30 min) -0.236 (inactive).
As to CAWGVLAGIAAGNASASA [HC337], the “furin cleavage Z-score” value (7.5 min) was -1.66 (inactive), the “furin cleavage Z-score” value (15 min) was -1.27 (inactive) and the “furin cleavage Z-score” value (30 min) was 0.739 (inactive).
Consider CAARPDYNPPAGNASASA [HC1305], for which the “furin cleavage Z-score” value was -1.38 (inactive) (7.5 min), -0.196 (inactive) (15 min) and -1.47 (inactive) (30 min).
For CAVVCCSMSWAGNASASA [HC2088], the “furin cleavage Z-score” value reads like this: (7.5 min) -0.556 (inactive); (15 min) 1.09; (30 min) 0.406 (inactive).
For CARCHARKAVAGNASASA [HC1425], the “furin cleavage Z-score” value is 0.121 (inactive) (7.5 min), 0.298 (inactive) (15 min) and -0.417 (inactive) (30 min).
With CACTPCSGSWAGNASASA [HC1840], the “furin cleavage Z-score” value by setting is: (7.5 min) -0.759 (inactive); (15 min) -0.736 (inactive); (30 min) -0.368 (inactive).
With CAYPWPLYGNAGNASASA [HC201], the “furin cleavage Z-score” value by setting is: (7.5 min) -0.792 (inactive); (15 min) 1.01; (30 min) -0.667 (inactive).
Take CAPALRSARSAGNASASA [FS-66]: the “furin cleavage Z-score” value is, setting by setting: (7.5 min) 0.638 (inactive); (15 min) 1.37; (30 min) 1.27.
CASKSRVSRLAGNASASA [FS-1488]: the “furin cleavage Z-score” value is 3.43 (7.5 min), 1.78 (15 min) and 3.65 (active) (30 min).
CASAHRQPRLAGNASASA [FS-144]: the “furin cleavage Z-score” value is 0.7 (inactive) (7.5 min), 0.218 (inactive) (15 min) and 0.636 (inactive) (30 min).
Take CASKSRSARSAGNASASA [FS-500]: the “furin cleavage Z-score” value reads like this: (7.5 min) 10.3 (active); (15 min) 8.51 (active); (30 min) 6.45 (active).
For CAYGSRHIRLAGNASASA [FS-1107] the same measures were 0.267 (inactive), 1.21 and 2.07.
The like results for CASVASSSASAGNASASA [HC1259] were, in that order, -0.54 (inactive), 0.0424 (inactive) and -0.501 (inactive).
On to CALNARYSRSAGNASASA [FS-52], for which the “furin cleavage Z-score” value runs as follows: (7.5 min) 8.29 (active); (15 min) 10.6 (active); (30 min) 9.13 (active).
On to CARLWRKSRSAGNASASA [FS-189], for which the “furin cleavage Z-score” value runs as follows: (7.5 min) 9.72 (active); (15 min) 8.99 (active); (30 min) 8.13 (active).
As to CAMEECSEHLAGNASASA [HC1732], the “furin cleavage Z-score” value (7.5 min) was 0.304 (inactive), the “furin cleavage Z-score” value (15 min) was -1.16 (inactive) and the “furin cleavage Z-score” value (30 min) is 0.588 (inactive).
In the case of CAAVPCHRPSAGNASASA [HC2303], the “furin cleavage Z-score” value reads like this: (7.5 min) 0.31 (inactive); (15 min) -0.11 (inactive); (30 min) 0.292 (inactive).
Consider CALGKVIDTLAGNASASA [HC220], for which the “furin cleavage Z-score” value is, setting by setting: (7.5 min) -0.0125 (inactive); (15 min) 0.316 (inactive); (30 min) -0.584 (inactive).
